The campaign covered roughly 39,000 compounds. About 3,300 (8.5%) were called active. The entries come from a sample that favours actives as a whole.
The compounds below were run on HepG2 (assay: cytotoxicity call (relative viability < 0.9)). Details: 10 µM.
With `Cn1cnc(S(=O)(=O)N2C[C@H](O)COC[C@@H]3O[C@H](CC(=O)NC4Cc5ccccc5C4)CC[C@H]32)c1` the cytotoxicity call was “inactive”. `C[C@H]1CN([C@@H](C)CO)C(=O)c2cc(C#Cc3ccccc3F)cnc2O[C@@H]1CN(C)C(=O)c1ccc2c(c1)OCO2` was tested, and the cytotoxicity call was “inactive”. In the case of `Cc1ccc(S(=O)(=O)N(C)C[C@H]2Oc3ccc(NS(=O)(=O)c4cccs4)cc3C(=O)N([C@@H](C)CO)C[C@H]2C)cc1`, the cytotoxicity call was “inactive”. With `Nc1ncnc2c1ncn2[C@H]1O[C@@H](CO)[C@H](O)[C@@H]1S` the cytotoxicity call was “inactive”. `C[C@H]1CN([C@@H](C)CO)C(=O)c2cc(NS(=O)(=O)c3cn(C)cn3)ccc2O[C@@H]1CN(C)S(=O)(=O)c1ccccc1` was tested, and the cytotoxicity call was “inactive”. For `Cc1cn([C@H]2C[C@H](F)[C@@H](CO)O2)c(=O)[nH]c1=O`, the cytotoxicity call was “inactive”. In the case of `C[C@H](CO)N1C[C@H](C)[C@@H](CN(C)Cc2ccc(-c3ccccc3)cc2)Oc2ccc(NC(=O)Nc3ccccc3)cc2CC1=O`, the cytotoxicity call was “active”. For `CCC[C@@H](O)C#Cc1cnc2c(c1)C(=O)N([C@H](C)CO)C[C@H](C)[C@H](CN(C)S(=O)(=O)c1cccs1)O2`, the cytotoxicity call was “inactive”. `Cc1ccc(S(=O)(=O)Nc2ccc3c(c2)C(=O)N([C@@H](C)CO)C[C@H](C)[C@H](CN(C)C(=O)Nc2c(C)noc2C)OCCCC[C@H](C)O3)cc1` was tested, and the cytotoxicity call was “inactive”. With `C[C@H]1CN([C@@H](C)CO)C(=O)Cc2cc(NC(=O)Cc3ccccc3)ccc2O[C@@H]1CN(C)Cc1ccc(-c2ccccc2)cc1` the cytotoxicity call was “inactive”. For `C[C@@H]1O[C@@H](O[C@H]2[C@H](O)[C@@H](O)[C@H](OC(=O)[C@]34CCC(C)(C)C[C@H]3C3=CC[C@H]5[C@@]6(C)CC[C@H](O[C@@H]7O[C@H](C(=O)O)[C@@H](O)[C@H](O)[C@H]7O)C(C)(C)[C@@H]6CC[C@@]5(C)[C@]3(C)CC4)O[C@@H]2CO)[C@H](O)[C@H](O)[C@H]1O`, the cytotoxicity call was “inactive”. For `Cc1ccc(S(=O)(=O)N2C[C@@H](O)COC[C@@H]3O[C@@H](CC(=O)N[C@@H]4CCN(Cc5ccccc5)C4)CC[C@H]32)cc1`, the cytotoxicity call was “inactive”. `O=C(C[C@@H]1CC[C@@H](NC(=O)Cc2ccccn2)[C@@H](CO)O1)NCCc1ccncc1` was tested, and the cytotoxicity call was “inactive”. For `CC12CCC3c4ccc(O)cc4CCC3C1CCC2=O` (stereo not drawn), the cytotoxicity call was “inactive”. For `Cc1ccc(S(=O)(=O)N(C)C[C@@H]2OCCCC[C@H](C)Oc3ccc(NC(=O)Cc4ccccc4)cc3C(=O)N([C@H](C)CO)C[C@@H]2C)cc1`, the cytotoxicity call was “active”. In the case of `COc1ccc2c(c1)c(CC(=O)O)c(C)n2C(=O)c1ccc(Cl)cc1`, the cytotoxicity call was “inactive”. `C[C@H]1CN([C@@H](C)CO)C(=O)c2cc(C#CCc3ccccc3)cnc2O[C@@H]1CN(C)C(=O)Cc1cccnc1` was tested, and the cytotoxicity call was “inactive”. In the case of `CC1(C)[C@@H](O[C@H]2O[C@H](C(=O)O)[C@@H](O)[C@H](O)[C@H]2O[C@@H]2O[C@H](C(=O)O)[C@@H](O)[C@H](O)[C@H]2O)CC[C@]2(C)[C@H]3C(=O)C=C4[C@@H]5C[C@@](C)(C(=O)O)CC[C@]5(C)CC[C@@]4(C)[C@]3(C)CC[C@@H]12`, the cytotoxicity call was “inactive”. With `C[C@@H]1CN([C@@H](C)CO)C(=O)Cc2cc(NC(=O)Nc3cccc4ccccc34)ccc2O[C@@H]1CN(C)Cc1ccc2c(c1)OCO2` the cytotoxicity call was “active”. In the case of `O=c1cc(-c2ccc(O)cc2)oc2cc(O)cc(O)c12`, the cytotoxicity call was “inactive”. `CC(C)=CCc1c2c(c3occ(-c4ccc(O)c(O)c4)c(=O)c3c1O)C=CC(C)(C)O2` was tested, and the cytotoxicity call was “active”. `CC(C)NC(=O)N(C)C[C@@H]1OCCCC[C@@H](C)Oc2ccc(NC(=O)Nc3ccccc3)cc2C(=O)N([C@@H](C)CO)C[C@@H]1C` was tested, and the cytotoxicity call was “inactive”. With `CC(C)NC(=O)N(C)C[C@@H]1Oc2c(NC(=O)C3CCOCC3)cccc2C(=O)N([C@@H](C)CO)C[C@@H]1C` the cytotoxicity call was “inactive”. `CC(=O)O[C@@H]1[C@@H](O[C@@H]2O[C@H](CO)[C@@H](O)[C@H](O)[C@H]2O)[C@@H](O)[C@H](OC[C@H]2O[C@@H](Oc3c(-c4ccc(O)c(O)c4)oc4cc(O)cc(O)c4c3=O)[C@H](O)[C@@H](O)[C@H]2O)O[C@H]1C` was tested, and the cytotoxicity call was “active”. `CCOC(=O)[C@H](CCc1ccccc1)N[C@@H](C)C(=O)N1C(=O)N(C)C[C@H]1C(=O)O` was tested, and the cytotoxicity call was “inactive”. In the case of `COc1ccc(S(=O)(=O)N2C[C@@H](O)COC[C@H]3O[C@H](CC(=O)NCCCN(C)C)CC[C@@H]32)cc1`, the cytotoxicity call was “inactive”. For `COc1ccc(NC(=O)Nc2ccc3c(c2)C(=O)N([C@H](C)CO)C[C@@H](C)[C@H](CN(C)Cc2ccc(-c4ccccc4)cc2)O3)cc1`, the cytotoxicity call was “active”. With `C[C@@H]1CN([C@@H](C)CO)S(=O)(=O)c2ccc(-c3ccc(C(=O)N(C)C)cc3)cc2O[C@H]1CN(C)C(=O)C1CCOCC1` the cytotoxicity call was “inactive”. In the case of `CCCCCCCCCCCCCCCCCC(=O)NCCCCOn1c(CCCC)nc2c(N)nc3ccccc3c21`, the cytotoxicity call was “inactive”. With `CO[C@@H]1CN(C)C(=O)c2ccc(NC(=O)C3CC3)cc2OC[C@H](C)N(C(=O)C2CCOCC2)C[C@H]1C` the cytotoxicity call was “inactive”. With `COc1ccc2c3c([nH]c2c1)[C@H](CO)N(C[C@]13CN(CC2CCCCC2)C1)S(=O)(=O)c1cn(cn1)C` the cytotoxicity call was “inactive”. With `Cc1cc(C(C)(C)C)c(O)c(C(C)(C)C)c1` the cytotoxicity call was “active”. `C[C@H]1CN([C@@H](C)CO)C(=O)c2cccc(NS(C)(=O)=O)c2O[C@H]1CN(C)C(=O)NC1CCCCC1` was tested, and the cytotoxicity call was “inactive”. In the case of `COc1cccc(NC(=O)N2C[C@@H](O)COC[C@H]3O[C@@H](CC(=O)NCc4ccccc4F)CC[C@@H]32)c1`, the cytotoxicity call was “inactive”. With `C[C@H](CO)N1C[C@H](C)[C@H](CN(C)Cc2ccc(-c3ccccc3)cc2)Oc2ccc(NC(=O)Cc3ccccc3)cc2CC1=O` the cytotoxicity call was “inactive”. With `O=C(O)CCC(=O)c1ccc(-c2ccccc2)cc1` the cytotoxicity call was “inactive”. For `COc1ccc([Si](C)(C)[C@H]2[C@H](CC(=O)N3Cc4ccccc4C[C@H]3CO)O[C@@]3(C(=O)N(Cc4cccc(N5CCOC5=O)c4)c4ccccc43)[C@@H]2C)cc1`, the cytotoxicity call was “inactive”. For `Cc1noc(C)c1NC(=O)N(C)C[C@H]1OCCCC[C@H](C)Oc2ccc(NC(=O)c3ccccc3)cc2C(=O)N([C@H](C)CO)C[C@@H]1C`, the cytotoxicity call was “inactive”. `C=CCOC(=O)[C@@H]1[C@H]2C(=O)O[C@H](c3ccccc3)[C@H](c3ccccc3)N2[C@H](c2ccc(OCCOC(=O)[C@@H]3C[C@@H]4C(=O)N[C@@H](CCCCNC(C)=O)C(=O)N4[C@@H]3c3ccc(O)cc3)cc2)[C@@]12C(=O)Nc1ccccc12` was tested, and the cytotoxicity call was “inactive”. With `COc1ccc(NC(=O)O[C@H]2[C@@H]3OC(=O)[C@H](Cc4cccc(Br)c4)C/C=C/C[C@@H](Cc4cccc(Br)c4)C(=O)O[C@H]3[C@@H](OC)O[C@@H]2CO)cc1` the cytotoxicity call was “inactive”. For `C[C@@H]1CCCCO[C@@H](CN(C)Cc2ccc(C(F)(F)F)cc2)[C@H](C)CN([C@H](C)CO)C(=O)c2cc(NC(=O)Nc3ccc(C(F)(F)F)cc3)ccc2O1`, the cytotoxicity call was “inactive”.

From the antibiotic and cytotoxicity screens of Wong et al. (2023)
